Results as given in PubChem BioAssay (NCI).
This is part of a sample that, as a whole, favours compounds with a hit. Of some 83,000 tested, about 20% had one in any assay.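 Growth was measured after 48 h exposure to one concentration of compound in 96-well plates. Values under 10 count as active.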 Active and inactive are the calls of the source.

Experiments:
Test in all cases: NCI-60 one-dose screen, 48 h (100 = growth as untreated, 0 = no growth, -100 = all killed)
[1] = tested on: DU-145 prostate; conditions: 10 µM unless noted
[2] = tested on: K-562 leukemia; conditions: 10 µM unless noted
[3] = tested on: MALME-3M melanoma; conditions: 10 µM unless noted
[4] = tested on: MDA-MB-231 breast; conditions: 10 µM unless noted
[5] = tested on: RXF 393 renal; conditions: 10 µM unless noted
[6] = tested on: SF-268 CNS; conditions: 10 µM unless noted
[7] = tested on: SF-295 CNS; conditions: 10 µM unless noted
[8] = tested on: SF-539 CNS; conditions: 10 µM unless noted
[9] = tested on: UACC-257 melanoma; conditions: 10 µM
[10] = tested on: M14 melanoma; conditions: 10 µM unless noted
[11] = tested on: HCT-15 colon; conditions: 10 µM unless noted
[12] = tested on: HT29 colon; conditions: 10 µM unless noted
[13] = tested on: SNB-75 CNS; conditions: 10 µM unless noted
[14] = tested on: SNB-19 CNS; conditions: 10 µM unless noted
[15] = tested on: U251 CNS; conditions: 10 µM unless noted
[16] = tested on: PC-3 prostate; conditions: 10 µM unless noted
[17] = tested on: SK-MEL-5 melanoma; conditions: 10 µM unless noted
[18] = tested on: UACC-62 melanoma; conditions: 10 µM unless noted
[19] = tested on: LOX IMVI melanoma; conditions: 10 µM unless noted
[20] = tested on: SK-MEL-28 melanoma; conditions: 10 µM unless noted

Measured: growth

Cc1ccc(Cc2cnc(NC(=O)/C(C#N)=C/c3ccc(-c4ccc(Cl)cc4)o3)s2)cc1
inactive: [1] 84% | [2] 88.7% | [3] 98.8% | [4] 97.4% | [5] 61% | [6] 95.3% | [7] 102% | [8] 98.4% | [9] 100% | [10] 95.9% | [11] 93.3% | [12] 97.1% | [13] 94.9% | [14] 106% | [15] 102% | [16] 87.6% | [17] 92.4% | [18] 95.4% | [19] 81.3% | [20] 103%

CCCCCCNC(=O)Oc1ccc(/C(=C(/C)c2ccc(Cl)cc2)c2ccc(OCCN3CCCC3)cc2)cc1
active: [2] 6.52% | [3] -70.8% | [5] 9.25% | [7] -32.7% | [8] -24.4% | [9] -16.5% | [10] -54.3% | [11] 0.291% | [12] -17.7% | [19] -98.6% | [20] -49.4%
inactive: [1] 69.2% | [4] 30.6% | [6] 61.9% | [13] 67.2% | [14] 45% | [15] 29.6% | [16] 37.5% | [17] 14.9% | [18] 20.8%

CS(=O)c1nccc(-c2c(-c3ccc(F)c(OCCc4ccc(F)cc4)c3)nc3sccn23)n1 (stereo not given)
inactive: [3] 55.6% | [4] 45% | [5] 60.9% | [6] 93.3% | [7] 98.3% | [8] 91.2% | [10] 67.6% | [11] 11.7% | [13] 88.7% | [14] 70.8% | [15] 92.6% | [16] 60.5% | [17] 99.1% | [18] 86% | [19] 19.9% | [20] 64.8%
active: [1] 1.03% | [2] 7.91% | [9] -0.163% | [12] 7.84%

Cc1ccc(-c2cc3nc(C(Cl)Cl)nc(-c4ccccc4)n3n2)cc1
inactive: [2] 90.4% | [3] 122% | [4] 79.7% | [5] 70.4% | [6] 89% | [7] 79.8% | [8] 90.8% | [9] 112% | [10] 112% | [11] 75.6% | [12] 74.9% | [13] 99.3% | [14] 74.1% | [15] 66.8% | [16] 79.3% | [17] 92.2% | [18] 91.9% | [19] 109% | [20] 101%
active: [1] 2.08%

CCN1C(=O)N(CC)C2C1NN=C1SC(c3ccccc3)=CC(=O)N12 (stereo not given)
active: [5] -11.1% | [8] -8.38% | [10] 5.39% | [12] -8.74%
inactive: [1] 26% | [2] 11.7% | [3] 46.7% | [4] 38.8% | [6] 62.4% | [7] 11.1% | [9] 63.6% | [11] 19.2% | [13] 14% | [14] 31.8% | [15] 14.5% | [16] 17.1% | [17] 38.2% | [18] 19.4% | [19] 40.1% | [20] 59.5%

CN1CCN(c2nc(-c3csc(-c4ccncc4)n3)cc3ccccc23)CC1
active: [5] -26.5% | [9] -1.71% | [10] -18.5%
inactive: [1] 65.3% | [2] 11% | [3] 30.7% | [4] 63% | [6] 72.8% | [7] 45.8% | [8] 52.6% | [11] 17% | [12] 26.5% | [13] 62.5% | [14] 77.6% | [15] 49.1% | [16] 59.8% | [17] 70.4% | [18] 26.6% | [19] 11.4% | [20] 28.8%

CC(=O)c1ccc(NC(=O)COc2ccc(C3SCC(=O)N3c3ccc(Br)cc3)cc2)cc1 (stereo not given)
inactive: [1] 104% | [2] 90.8% | [3] 107% | [4] 90.6% | [5] 99.3% | [6] 103% | [7] 98% | [8] 99.2% | [9] 102% | [10] 99.9% | [11] 98.4% | [12] 107% | [13] 100% | [14] 95.2% | [15] 100% | [16] 91.6% | [17] 96.4% | [18] 79.5% | [19] 92.1% | [20] 104%

C/C(=N/Nc1nc(N/N=C(/C)c2ccc([N+](=O)[O-])cc2)nc(N2CCOCC2)n1)c1ccc([N+](=O)[O-])cc1
inactive: [1] 81% | [2] 79.7% | [3] 69.4% | [4] 43.5% | [5] 69.2% | [6] 96% | [7] 66.5% | [8] 15.5% | [9] 99.2% | [10] 74.5% | [11] 66.1% | [12] 80.6% | [13] 80.6% | [14] 63.1% | [15] 92.6% | [16] 76.6% | [17] 67.1% | [18] 85.3% | [19] 38.9% | [20] 83.8%

N#C/C(=C\c1ccc(N2CCCCC2)cc1)C(=O)Nc1sc2c(c1C#N)CCC2
inactive: [1] 101% | [2] 90.7% | [3] 100% | [4] 96.4% | [5] 83.5% | [6] 90.3% | [7] 95.8% | [8] 89.6% | [9] 91.7% | [10] 102% | [11] 95% | [12] 98.8% | [13] 86.8% | [14] 99.2% | [15] 96.8% | [16] 91.5% | [17] 98.7% | [18] 90.2% | [19] 89.8% | [20] 95.2%

CS(=O)c1nccc(-c2c(-c3ccc(F)c(OCc4ccccc4)c3)nc3sccn23)n1 (stereo not given)
active: [1] 4.02%
inactive: [2] 17.8% | [3] 91.7% | [4] 93.8% | [5] 96.6% | [6] 105% | [7] 101% | [8] 94.6% | [9] 19.8% | [10] 96.5% | [11] 74.8% | [12] 89.5% | [13] 95.4% | [14] 93.3% | [15] 105% | [16] 54.1% | [17] 100% | [18] 93.6% | [19] 81.7% | [20] 55.5%

C=C(C)C(=O)O[C@H]1C[C@@]2(C)OC(=CC2=O)[C@H](C)[C@H](O)[C@H]2OC(=O)C(=C)[C@@H]21
inactive: [1] 73.2% | [2] 20.4% | [3] 48.3% | [4] 76.6% | [5] 22.2% | [6] 79.8% | [7] 93.8% | [8] 74.7% | [9] 67% | [10] 71.7% | [11] 32.6% | [12] 95.6% | [13] 77.2% | [14] 106% | [15] 86.6% | [16] 79.7% | [17] 88.2% | [18] 52.3% | [19] 57.7% | [20] 61.7%

CC(=O)Nc1ccc(NC(=O)Nc2cccc(-c3nc(-c4ccc(NC(=O)c5cccnc5)cc4Cl)no3)c2)cc1C(F)(F)F
active: [1] -13.9% | [2] -1.38% | [3] -84.9% | [4] -60.3% | [5] -79.5% | [6] -33.1% | [7] -69.6% | [8] -87.6% | [9] -43.7% | [10] -58.7% | [12] -41% | [13] -64.1% | [14] -12.2% | [15] -56.1% | [16] -61.4% | [17] -88.2% | [18] -81.6% | [19] -91.9% | [20] -81.8%
inactive: [11] 25.7%

CCCCCCNC(=O)Oc1ccc(/C(=C(\C)c2ccc(Cl)cc2)c2ccc(OCCN(C)C)cc2)cc1
inactive: [1] 83.4% | [4] 58.5% | [5] 46% | [6] 65.4% | [7] 84.8% | [8] 42% | [9] 18.9% | [13] 75.8% | [14] 60.8% | [15] 46% | [16] 56% | [17] 47.9% | [18] 84.7% | [20] 75%
active: [2] 4.21% | [3] -33.7% | [10] 3.61% | [11] 7.58% | [12] 5.99% | [19] -67.8%

CCN1C(=O)N(CC)C2SC(N/N=C/C=C/c3ccccc3OC)=NC21 (stereo not given)
active: [7] 5.32% | [8] -10.6% | [10] 0.965% | [12] 6.38% | [19] 5.74%
inactive: [1] 12.9% | [2] 18.3% | [3] 50.4% | [4] 26.5% | [5] 20.5% | [6] 50.9% | [9] 73.5% | [11] 13.7% | [13] 18.8% | [14] 25.5% | [15] 18.1% | [16] 26.7% | [17] 13.2% | [18] 37.1% | [20] 60.2%

CN1CCN(Cc2ccc(NC(=O)c3cncc(C#Cc4[nH]nc5ncncc45)c3)cc2C(F)(F)F)CC1
inactive: [1] 56.6% | [2] 12.4% | [4] 22.9% | [5] 43.4% | [6] 73.7% | [7] 97% | [8] 43.4% | [9] 86.1% | [10] 15% | [11] 65.4% | [12] 25.8% | [13] 78.2% | [14] 97.3% | [15] 76.8% | [16] 81.3% | [17] 71.2% | [18] 39.6% | [19] 13% | [20] 37.7%
active: [3] -5.86%
